{"source": "PubChem BioAssay AID720517", "about": "(National Center for Advancing Translational Sciences (NCATS), 2013)", "note": "Inconclusive results are not listed. Values without a mark were called inactive. The call rests on the fitted dose curve; in most records, active means well fitted activation curve with a large enough effect; inconclusive means small, poorly fitted or top-dose-only effect; inactive means flat fitted curve, though single readings scatter.", "data": [{"assay": "qHTS for Inhibitors of Cell Surface uPA Generation: FP59 Counterscreen for Cherry-picked Compounds; further: 0% is about no effect", "conditions": "FP59 anthrax toxin cytotoxicity counterscreen, cells; series mostly up to 115 µM; activity (protection from FP59): at the top concentration", "units": {"activity (protection from FP59)": "%"}, "values": [{"smiles": "COC(=O)C1=C(c2cccc(OC)c2OC)C[C@@H]2CC[C@H]1N2C(=O)NC1CC1", "activity (protection from FP59)": -1.47}, {"smiles": "COc1ccccc1N1CCN(Cc2ccc(SC)cc2)CC1", "activity (protection from FP59)": -1.45}, {"smiles": "CCOC(=O)c1ccc(N=Cc2c(O)n(-c3ccc(OC)cc3)c(=S)[nH]c2=O)cc1", "activity (protection from FP59)": -1.58}, {"smiles": "FC(F)(F)Oc1ccc(NC2=NCCCS2)cc1", "activity (protection from FP59)": -1.48}, {"smiles": "CCCCCn1c(=O)c(C(=O)Nc2ccccn2)c(O)c2ccccc21", "activity (protection from FP59)": -0.573}, {"smiles": "COCC(=O)N1Cc2ccccc2-n2nncc2C1", "activity (protection from FP59)": -1.41}, {"smiles": "Cc1ccccc1O", "activity (protection from FP59)": -1.37}, {"smiles": "C[N+](C)(C)CCOC(=O)CBr", "activity (protection from FP59)": -1.22}, {"smiles": "Cc1cc(C(=O)NP(=O)(N2CCOCC2)N2CCOCC2)c(C)n1C1CC1", "activity (protection from FP59)": -0.0947}, {"smiles": "O=P1(NCCCl)OCCCN1CCCl", "note": "(stereo not given)", "activity (protection from FP59)": -0.82}, {"smiles": "c1cncc(C2CCCCN2)c1", "note": "(stereo not given)", "activity (protection from FP59)": -0.643}, {"smiles": "CCOc1ccc(CN2CCN(C(=O)Cc3ccccc3)CC2)cc1", "activity (protection from FP59)": -0.338}, {"smiles": "O=C(c1ccc(F)c([N+](=O)[O-])c1)N1CC2CC(C1)c1cccc(=O)n1C2", "note": "(stereo not given)", "activity (protection from FP59)": -1.17}, {"smiles": "COc1ccccc1NC(=O)N1C[C@@H]2C[C@@H](C1)c1cccc(=O)n1C2", "activity (protection from FP59)": -1.26}, {"smiles": "Cc1ncc(CN2CCCC(C(=O)c3cccc(OC(C)C)c3)C2)s1", "note": "(stereo not given)", "activity (protection from FP59)": -1.32}, {"smiles": "Cc1ccc(-n2c(O)c(C=NCCN3CCNCC3)c(=O)[nH]c2=S)cc1", "activity (protection from FP59)": -1.47}, {"smiles": "COc1ccc(-c2nn(CCC#N)cc2C(=O)Nc2cccc([N+](=O)[O-])c2)cc1OC", "activity (protection from FP59)": -1.37}, {"smiles": "COc1ccc(-c2nn(CCC#N)cc2C(=O)Nc2ccccc2)cc1OC", "activity (protection from FP59)": -1.33}, {"smiles": "O=c1[nH]c(=O)n(-c2ccc(Cl)cc2)c(O)c1C=Nc1ccc(S(=O)(=O)Nc2nccs2)cc1", "activity (protection from FP59)": -1.39}, {"smiles": "O=c1[nH]c(=O)n(CCc2ccccc2)c(O)c1C=NC1CC1", "activity (protection from FP59)": -1.46}]}]}
